Laboratory results from PubChem BioAssay (EPA / NIEHS).
Records with an inconclusive call do not appear. The source made the active and inactive calls. Rule for the calls, unless noted: active = hit-call score of the fitted dose curve at least 0.9, where 1 is the maximum; inactive = score below 0.9.

Key:
[1] = molecular target: human RAR-related Orphan Receptor beta (RORb), RORB (gene 6096) (UniProt Q92753); assay: ATG_RORb_TRANS: Attagene TRANS-FACTORIAL HepG2 Assay for human RAR-related Orphan Receptor beta (RORb) (AID 2283010; active = hit-call score of the fitted dose curve at least 0.9, where 1 is the maximum)
How it was run: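 HepG2 cells were transiently transfected with multiplexed GAL4-UAS reporter units expressing chimeric nuclear receptor–GAL4 proteins, then dosed for 24 h. Reporter mRNA was quantified by RT-PCR with fluorescent labelling and capillary electrophoresis; gain of signal was fitted relative to DMSO.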

[2] = read-out: E-selectin (Homo sapiens) (UniProt P16581); assay: BSK_3C_Eselectin: BioMAP Diversity Plus: 3C Assay for Eselectin Biomarker Activity (AID 2283015); conditions: primary human endothelial cells (HUVEC); actives raise or lower the signal
How it was run: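 E-selectin ELISA readout, fitted bidirectionally relative to DMSO, taken 24 h post-dosing in HUVEC cultures of the 3C system. Overt cytotoxicity tracked with sulforhodamine B staining of parallel wells.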

[3] = read-out: Interleukin-1 alpha (IL1a), IL1A (gene 3552); assay: BSK_BE3C_IL1a: BioMAP Diversity Plus: BE3C Assay for Interleukin-1 alpha (IL1a) Biomarker Activity (AID 2283016); conditions: primary human bronchial epithelial cells; actives raise or lower the signal
How it was run: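 Human primary bronchial epithelial cells (BE3C system) were dosed with compound and IL-1a measured by ELISA 24 h later. Activity was fitted bidirectionally against DMSO baseline; cytotoxicity was tracked in parallel cultures by SRB total-protein staining.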

[4] = read-out: Monocyte Chemoattractant Protein-1 (MCP1), CCL2 (gene 6347); assay: BSK_3C_MCP1: BioMAP Diversity Plus: 3C Assay for Monocyte Chemoattractant Protein-1 (MCP1) Biomarker Activity (AID 2283017); conditions: primary human endothelial cells (HUVEC); actives raise or lower the signal
How it was run: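 MCP-1 was measured by ELISA 24 h after dosing in primary HUVEC 3C cultures and fitted in both directions relative to DMSO; cytotoxicity was checked by SRB total-protein staining in parallel wells.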

[5] = read-out: Monocyte Chemoattractant Protein-1 (MCP1), CCL2 (gene 6347); assay: BSK_4H_MCP1: BioMAP Diversity Plus: 4H Assay for Monocyte Chemoattractant Protein-1 (MCP1) Biomarker Activity (AID 2283018); conditions: primary human endothelial cells (HUVEC); actives raise or lower the signal
How it was run: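 Human umbilical vein endothelial cells (4H system) dosed with chemical; MCP-1 measured by ELISA 24 h after dosing. Bidirectional curve fitting against DMSO negative control as baseline; parallel SRB total-protein staining tracks overt cytotoxicity.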

[6] = read-out: Human Leukocyte Antigen - DR isotype (HLADR), HLA-DRA (gene 3122); assay: BSK_3C_HLADR: BioMAP Diversity Plus: 3C Assay for Human Leukocyte Antigen - DR isotype (HLADR) Biomarker Activity (AID 2283019); conditions: primary human endothelial cells (HUVEC); actives raise or lower the signal
How it was run: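 Bidirectional fitting against DMSO was applied to the HLA-DR ELISA signal from human umbilical vein endothelial cells, 24 h post-dose. Cytotoxicity came from parallel SRB total-protein staining; 3C proliferation was counted by SRB at 48 h.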

[7] = read-out: Interleukin-8 (IL8), CXCL8 (gene 3576); assay: BSK_3C_IL8: BioMAP Diversity Plus: 3C Assay for Interleukin-8 (IL8) Biomarker Activity (AID 2283020); conditions: primary human endothelial cells (HUVEC); actives raise or lower the signal
How it was run: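 Primary human umbilical vein endothelial cells (3C system) were exposed to test chemical for 24 h, then IL-8 was quantified by ELISA. Responses were fitted bidirectionally against DMSO vehicle as baseline.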

[8] = read-out: Monokine induced gamma interferon (MIG), CXCL9 (gene 4283); assay: BSK_3C_MIG: BioMAP Diversity Plus: 3C Assay for Monokine induced gamma interferon (MIG) Biomarker Activity (AID 2283021); conditions: primary human endothelial cells (HUVEC); actives raise or lower the signal;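 for AC50: MIG protein level measured by immunoassay in the treated endothelial cultures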
How it was run: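 Primary human umbilical vein endothelial cells in the 3C system were exposed to chemical for 24 h, after which MIG was quantified by ELISA. Activity was fitted bidirectionally against DMSO as negative control and baseline.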

[9] = molecular target: human Vitamin D Receptor (VDR), VDR (gene 7421) (UniProt P11473); assay: ATG_VDR_TRANS: Attagene TRANS-FACTORIAL HepG2 Assay for human Vitamin D Receptor (VDR) (AID 2283022; active = hit-call score of the fitted dose curve at least 0.9, where 1 is the maximum)
How it was run: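 Transactivation by an exogenous VDR-Gal4 chimera in transiently transfected HepG2 cells was measured as reporter transcript level 24 hours after chemical treatment. RT-PCR products were analysed by capillary electrophoresis and fitted in the positive direction relative to DMSO.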

[10] = read-out: Matrix Metallopeptidase 1 (MMP1), MMP1 (gene 4312); assay: BSK_BE3C_MMP1: BioMAP Diversity Plus: BE3C Assay for Matrix Metallopeptidase 1 (MMP1) Biomarker Activity (AID 2283024); conditions: primary human bronchial epithelial cells; actives raise or lower the signal
How it was run: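 Primary human bronchial epithelial cells were dosed with test chemicals, and MMP1 levels were measured by ELISA 24 h later. Data were fitted bidirectionally against DMSO as the negative control and activity baseline.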

[11] = BSK_3C_Vis: BioMAP Diversity Plus: 3C Assay for Morphology Visualization (AID 2283025); conditions: primary human endothelial cells (HUVEC);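 note: fitted both ways so gain or loss versus DMSO counts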
How it was run: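 Human umbilical vein endothelial cells in the 3C system were imaged by light microscopy 24 h after chemical dosing to record cell morphology. Activity was fitted bidirectionally against DMSO as negative control and baseline; the endpoint serves as a background control.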

[12] = read-out: Pselectin, SELP (gene 6403); assay: BSK_4H_Pselectin: BioMAP Diversity Plus: 4H Assay for Pselectin Biomarker Activity (AID 2283026); conditions: primary human endothelial cells (HUVEC); actives raise or lower the signal
How it was run: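 Primary human umbilical vein endothelial cells were exposed to test chemical for 24 h, then cell-surface P-selectin was quantified by ELISA. Activity was fitted bidirectionally against DMSO as negative control and baseline.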

[13] = BSK_4H_SRB: Viability Assessment in the BioMAP Diversity Plus: 4H Assay (AID 2283027); conditions: primary human endothelial cells (HUVEC);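 note: cells exposed to compound for 24 h before staining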;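 for AC50: curves fitted both ways versus DMSO so AC50 may be loss or gain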
How it was run: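 Absorbance at 560 nm of SRB-stained total protein served as the viability read-out in confluent primary human umbilical vein endothelium 24 h after chemical treatment. Curves were fitted bidirectionally against DMSO as negative control.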

[14] = BSK_BE3C_SRB: Viability Assessment in the BioMAP Diversity Plus: BE3C Assay (AID 2283028); conditions: primary human bronchial epithelial cells;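 for AC50: fitted both ways so AC50 may mark signal gain or loss versus DMSO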
How it was run: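 Cytotoxicity read-out: SRB (0.1%) staining of TCA-fixed (10%) human lung bronchial epithelial cells, absorbance 560 nm, 24 h post-dosing. Curves fitted both directions relative to DMSO.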

[15] = read-out: Thrombomodulin, THBD (gene 7056); assay: BSK_3C_Thrombomodulin: BioMAP Diversity Plus: 3C Assay for Thrombomodulin Biomarker Activity (AID 2283029); conditions: primary human endothelial cells (HUVEC); actives raise or lower the signal
How it was run: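 Primary human umbilical vein endothelial cells (3C system) were exposed to chemical for 24 h, then thrombomodulin levels were measured by ELISA. Activity was fitted bidirectionally against the DMSO negative control as baseline.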

[16] = read-out: Urokinase-type plasminogen activator receptor (uPAR), PLAUR (gene 5329); assay: BSK_4H_uPAR: BioMAP Diversity Plus: 4H Assay for Urokinase-type plasminogen activator receptor (uPAR) Biomarker Activity (AID 2283030); conditions: primary human endothelial cells (HUVEC); actives raise or lower the signal
How it was run: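 uPAR level read by ELISA on HUVEC cultures (BioMAP 4H) 24 h post-dosing, analyzed for gain or loss relative to DMSO. Parallel SRB staining assessed overt cytotoxicity.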

[17] = read-out: Vascular endothelial growth factor receptor 2 (Homo sapiens) (UniProt P35968); assay: BSK_4H_VEGFRII: BioMAP Diversity Plus: 4H Assay for Vascular endothelial growth factor receptor 2 (VEGFR2) Biomarker Activity (AID 2283031); conditions: primary human endothelial cells (HUVEC); actives raise or lower the signal
How it was run: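 Measured by ELISA after 24 h of compound treatment: VEGFR2 on primary human umbilical vein endothelial cells, fitted in both directions relative to DMSO. Parallel cultures received SRB staining (560 nm) for overt cytotoxicity.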

[18] = BSK_3C_SRB: Viability Assessment in the BioMAP Diversity Plus: 3C Assay (AID 2283023); conditions: primary human endothelial cells (HUVEC);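 note: fitted both ways against DMSO so a hit may be signal rise or drop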
How it was run: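 Cytotoxicity readout in parallel HUVEC 3C cultures: after 24 h compound exposure, cells fixed with 10% TCA, stained with 0.1% SRB and read at 560 nm. Gain or loss relative to DMSO fitted.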

Measured: AC50

Sequence of human Vitamin D Receptor (VDR), VDR (gene 7421) (P11473 whole entry, looked up, the tested form may be a part): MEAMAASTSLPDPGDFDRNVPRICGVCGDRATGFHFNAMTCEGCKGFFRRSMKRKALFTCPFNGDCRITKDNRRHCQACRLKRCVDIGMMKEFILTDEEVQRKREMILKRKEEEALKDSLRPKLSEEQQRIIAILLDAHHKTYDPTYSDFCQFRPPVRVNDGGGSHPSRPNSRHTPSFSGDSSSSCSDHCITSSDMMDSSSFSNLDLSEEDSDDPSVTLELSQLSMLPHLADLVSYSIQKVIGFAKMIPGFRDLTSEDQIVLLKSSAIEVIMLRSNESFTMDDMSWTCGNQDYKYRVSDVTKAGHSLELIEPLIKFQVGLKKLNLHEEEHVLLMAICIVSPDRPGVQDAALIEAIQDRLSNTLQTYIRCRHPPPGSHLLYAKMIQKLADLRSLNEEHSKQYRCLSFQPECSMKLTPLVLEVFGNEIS
Sequence of E-selectin (Homo sapiens) (P16581 whole entry, looked up): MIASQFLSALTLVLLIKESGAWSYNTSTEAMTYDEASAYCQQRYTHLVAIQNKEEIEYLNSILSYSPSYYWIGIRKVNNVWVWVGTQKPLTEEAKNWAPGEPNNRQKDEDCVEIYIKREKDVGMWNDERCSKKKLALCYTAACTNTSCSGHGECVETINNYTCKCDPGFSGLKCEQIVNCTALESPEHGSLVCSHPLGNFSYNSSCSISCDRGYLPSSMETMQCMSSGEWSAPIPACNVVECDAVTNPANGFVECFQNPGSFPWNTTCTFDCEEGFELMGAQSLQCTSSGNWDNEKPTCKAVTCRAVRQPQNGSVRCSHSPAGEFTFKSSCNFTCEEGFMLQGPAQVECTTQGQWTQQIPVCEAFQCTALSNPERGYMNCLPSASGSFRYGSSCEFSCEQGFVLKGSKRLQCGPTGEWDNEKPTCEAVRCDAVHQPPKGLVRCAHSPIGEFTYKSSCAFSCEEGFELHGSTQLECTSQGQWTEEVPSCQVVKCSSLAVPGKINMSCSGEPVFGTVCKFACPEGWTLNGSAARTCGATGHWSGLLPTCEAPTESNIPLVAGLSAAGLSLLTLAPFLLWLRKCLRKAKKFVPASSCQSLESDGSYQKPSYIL
Sequence of human RAR-related Orphan Receptor beta (RORb), RORB (gene 6096) (Q92753 whole entry, looked up, the tested form may be a part): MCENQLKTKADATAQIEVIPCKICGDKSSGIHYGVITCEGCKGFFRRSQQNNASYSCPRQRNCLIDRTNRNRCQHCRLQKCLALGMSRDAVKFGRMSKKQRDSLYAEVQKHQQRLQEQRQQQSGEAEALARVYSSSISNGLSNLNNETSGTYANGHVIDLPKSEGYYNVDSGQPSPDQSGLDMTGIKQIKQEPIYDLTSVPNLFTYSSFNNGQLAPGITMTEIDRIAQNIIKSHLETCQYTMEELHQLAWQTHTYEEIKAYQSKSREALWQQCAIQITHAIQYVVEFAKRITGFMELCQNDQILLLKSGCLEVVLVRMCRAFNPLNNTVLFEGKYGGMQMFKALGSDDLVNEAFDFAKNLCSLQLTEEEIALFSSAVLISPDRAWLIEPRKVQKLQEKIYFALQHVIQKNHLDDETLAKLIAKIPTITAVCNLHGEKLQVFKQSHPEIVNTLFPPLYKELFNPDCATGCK

CC(C)Oc1cc(-n2nc(C(C)(C)C)oc2=O)c(Cl)cc1Cl
active: [2] 29.2 µM | [4] 30.7 µM | [5] 25.8 µM | [6] 29.7 µM | [7] 29 µM | [10] 7.66 µM | [11] 13.2 µM | [12] 29.3 µM | [13] 30.3 µM | [14] 20 µM | [15] 20 µM
inactive: [1] | [3] | [8] | [9] | [16]

CN(C)C(=S)SSC(=S)N(C)C
active: [2] 30.5 µM | [3] 9.3 µM | [4] 30.9 µM | [5] 24 µM | [6] 14.9 µM | [7] 31.7 µM | [8] 33.6 µM | [10] 14.2 µM | [11] 16.3 µM | [12] 14 µM | [13] 25.7 µM | [14] 8.39 µM | [16] 26.3 µM
inactive: [1] | [9] | [15]

O=C(O)COc1nc(Cl)c(Cl)cc1Cl
inactive: [2] | [3] | [4] | [5] | [6] | [7] | [8] | [9] | [10] | [11] | [12] | [13] | [14] | [15] | [16]

CCCC1COC(Cn2cncn2)(c2ccc(Cl)cc2Cl)O1 (stereo not given)
inactive: [2] | [3] | [4] | [5] | [6] | [7] | [8] | [9] | [10] | [11] | [12] | [13] | [14] | [15] | [16] | [17]

O=C(Nc1ccccc1)Nc1ccnc(Cl)c1
inactive: [2] | [3] | [7] | [8] | [9] | [10] | [11] | [12] | [13] | [14] | [16]
active: [4] 9.83 µM | [5] 20 µM | [6] 20 µM | [15] 1.43 µM

CC1COC(Cn2cncn2)(c2ccc(Oc3ccc(Cl)cc3)cc2Cl)O1 (stereo not given)
active: [2] 24.8 µM | [3] 36 µM | [4] 36.8 µM | [5] 15.3 µM | [6] 30.3 µM | [7] 28.6 µM | [8] 33.4 µM | [18] 20.8 µM | [10] 32.2 µM | [11] 37.2 µM | [12] 24.7 µM | [13] 26.9 µM | [14] 31 µM | [16] 24.3 µM
inactive: [9] | [15] | [17]
